The OligoGym collection

The sequences below were run against MAGOHB (assay: pooled miR-30 sensor sort-seq; sequence = guide strand). Conditions: shRNA.
Also: reference of the scale not given here.

Sequence | sensor-assay potency score (higher = more potent)
TACAATTTCAAGCTCCTGTCGG | 0.0556
TCTTCTTTTGTAATTTCACTGT | -0.146
ATATCTAAGCTTTCCGTCCGGC | -0.264

These sequences were tested against MAGOH in the same assay as above. Conditions: shRNA.

Sequence | sensor-assay potency score (higher = more potent)
TTAACTTCCCGTCCGGTCGAAA | -1.06
TTCTTGTAATTGCTGTTGTTGG | -1.26
TAATAAAATACTCGTAAGCCTT | -0.986
TATCTTAACTTCCCGTCCGGTC | -1.04
TCTGATCATGACATCATTCTTG | 0.0716
TTGGCATATCTTAACTTCCCGT | -0.899
TCCAATAAGACTGAAGACCAAA | -1.96
ATATCTTAACTTCCCGTCCGGT | -0.615
TTTTCTGATCATGACATCATTC | -1.16
TAAGCCTTCTGGATCCTTGGAT | 0.401
TCAAACTCCAGGAACTCGTGGC | 0.562
TTGATTGACATCAATAAGGGAA | 0.101
